In all, about 5,600 compounds went through this assay and about 390 (7%) showed an effect of 50% or more. This is one part of a sample in which strong results are shown more often than they occur.
molecular target: T1, Protein deacetylase HDAC6 (Homo sapiens) (UniProt Q9UBN7); conditions: at 10 µM
T1 sequence (whole entry): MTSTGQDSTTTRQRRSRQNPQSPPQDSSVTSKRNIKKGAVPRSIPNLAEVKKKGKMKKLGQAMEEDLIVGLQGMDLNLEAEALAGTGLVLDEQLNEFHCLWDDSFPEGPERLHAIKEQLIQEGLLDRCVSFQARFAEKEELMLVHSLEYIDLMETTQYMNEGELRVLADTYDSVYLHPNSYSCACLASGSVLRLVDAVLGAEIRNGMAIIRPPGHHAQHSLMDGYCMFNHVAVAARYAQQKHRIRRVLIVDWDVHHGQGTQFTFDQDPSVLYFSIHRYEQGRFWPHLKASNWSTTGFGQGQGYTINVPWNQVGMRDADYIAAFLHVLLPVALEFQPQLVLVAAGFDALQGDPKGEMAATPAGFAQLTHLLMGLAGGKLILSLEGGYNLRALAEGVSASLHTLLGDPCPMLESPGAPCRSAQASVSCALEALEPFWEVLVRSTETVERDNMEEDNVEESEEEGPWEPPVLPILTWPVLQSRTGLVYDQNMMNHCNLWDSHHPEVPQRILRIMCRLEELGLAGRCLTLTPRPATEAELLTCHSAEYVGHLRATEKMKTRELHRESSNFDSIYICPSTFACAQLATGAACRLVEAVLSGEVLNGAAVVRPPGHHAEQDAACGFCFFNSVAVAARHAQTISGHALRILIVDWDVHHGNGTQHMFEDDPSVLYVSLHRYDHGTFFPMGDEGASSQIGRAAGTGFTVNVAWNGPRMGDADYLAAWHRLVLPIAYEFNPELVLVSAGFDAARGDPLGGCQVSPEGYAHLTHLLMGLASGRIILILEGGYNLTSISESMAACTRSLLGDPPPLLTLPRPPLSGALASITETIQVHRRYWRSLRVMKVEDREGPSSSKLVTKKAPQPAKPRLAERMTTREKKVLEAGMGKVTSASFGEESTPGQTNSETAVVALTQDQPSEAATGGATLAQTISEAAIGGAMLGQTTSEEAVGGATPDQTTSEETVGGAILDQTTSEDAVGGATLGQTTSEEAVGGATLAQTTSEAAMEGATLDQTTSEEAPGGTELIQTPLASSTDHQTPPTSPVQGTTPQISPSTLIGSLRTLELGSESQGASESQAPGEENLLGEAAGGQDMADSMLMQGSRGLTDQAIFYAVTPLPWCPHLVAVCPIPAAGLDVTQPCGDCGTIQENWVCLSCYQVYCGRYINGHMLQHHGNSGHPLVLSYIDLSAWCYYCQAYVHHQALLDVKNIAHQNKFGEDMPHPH

Structure (SMILES)	inhibition
CCC(CC)(CC(=O)Nc1cccc(/C=C/c2nc(C3CCC3)cs2)c1)C(=O)O	87.3%
O=C(O)COc1cccc(-c2ocnc2-c2nc(-c3ccccc3)c(-c3ccccc3)o2)c1	-1.23%
C[C@H]1NCc2cc(-c3ccc4c(=O)c(C(=O)O)cn(C5CC5)c4c3OC(F)F)ccc21	14.9%
CC(=O)C(=Cc1cc(O)c(O)c([N+](=O)[O-])c1)C(C)=O	13.4%
CC/C(=C(\c1ccc(O)cc1)c1ccc(OCCNC)cc1)c1ccccc1	-4.99%
C=CCNC(=O)c1cc([N+](=O)[O-])cc2c(=O)[nH]c(Nc3ccc(Cl)c(Cl)c3)nc12	17.8%
Cn1nnc(-c2ccc(-c3ccc(N4C[C@H](CO)OC4=O)cc3F)cn2)n1	67.9%
O=C(CCCCCN1C(=O)c2cccc3cccc(c23)C1=O)NO	100%
CCCCC[C@H](O)/C=C/[C@@H]1[C@H]2C/C(=C/CCCC(=O)O)O[C@H]2C[C@H]1O	10.8%
CN1CCCC(CN2c3ccccc3Sc3ccccc32)C1 (configuration not stated)	48.4%
CCCn1c(=O)[nH]c(=O)c2nc[nH]c21	9.19%
Cc1c(C)c2c(c(C)c1O)C[C@@](C)(CCC[C@H](C)CCC[C@H](C)CCCC(C)C)OC2	18.1%
CC(C)CN(C[C@@H](O)[C@H](Cc1ccccc1)NC(=O)O[C@H]1CCOC1)S(=O)(=O)c1ccc(N)cc1	1.38%
Cc1c(C(=O)NC2CCCCC2)sc2nc3ccc(N)cc3n12	49.8%
Nc1cc2c3ccccc3ccc2c2ccccc12	96%
CC(=O)Oc1ccccc1C(=O)Nc1ccccc1	87.4%
c1ccc(Cn2c(-c3ccc(OC[C@H](C4CCNCC4)n4c(-c5ccccc5)nc5ccccc54)cc3)nc3ccccc32)cc1	5.68%
Cn1cc(C2=C(c3cn(CCCSC(=N)N)c4ccccc34)C(=O)NC2=O)c2ccccc21	-2.47%
O=c1c(O)c(-c2ccc(O)cc2O)oc2cc(O)cc(O)c12	92.5%
O=C(Nc1ccc2c(O)cc(S(=O)(=O)O)cc2c1)Nc1ccc2c(O)cc(S(=O)(=O)O)cc2c1	45.9%
CCOc1cc(C(=O)Nc2ccc(Cl)c(-c3nc4ccccc4[nH]3)c2)cc(OCC)c1OCC	11.9%
Nc1cc(F)ccc1NC(=O)/C=C/c1cnn(C/C=C/c2ccccc2)c1	12.4%
COC(=O)c1ccccc1COc1ccccc1[N+](=O)[O-]	35.8%
CCN(CC)CCOC(=O)C1(c2ccccc2)CCCC1	12.3%

Structure (SMILES)	inhibition
CC(C)(Sc1ccc(CCN(CCCCC2CCCCC2)C(=O)NC2CCCCC2)cc1)C(=O)O	10.4%
Cc1nc2ccc(Oc3ccc(F)cc3)cc2c(=O)n1C[C@H]1CCCN(C(C)C)C1	7.87%
CCCNC(=O)N1N=C(c2ccc(N)cc2)c2cc3c(cc2C1C)OCO3 (configuration not stated)	26.2%
CC(=O)c1cc2c(o1)C(=O)c1ccccc1C2=O	25.7%
O=C1/C(=C/c2ccccc2)C(NC2CCCCC2)c2ccccc21 (configuration not stated)	8.83%
NC(C(=O)O)c1ccc(C(=O)O)c(C(=O)O)c1 (racemic)	1.97%
OCc1ccc(-c2ccc(-c3ccc(CO)s3)o2)s1	102%
COc1cc2nc(N3CCN(C(=O)C4COc5ccccc5O4)CC3)nc(N)c2cc1OC (configuration not stated)	6.59%
O=c1c2ccccc2oc2ccccc12	92.3%
COc1cc2ncc(-c3ccccc3)nc2cc1OC	97.8%
Cc1[nH]c(/C=C2\C(=O)Nc3ccc(F)cc32)c(C)c1C(=O)NC[C@H](O)CN1CCOCC1	34%
CCCCOc1cc(C(=O)OCCN(CC)CC)ccc1N	16.8%
NS(=O)(=O)c1cc2c(cc1C(F)(F)F)NC(Cc1ccccc1)NS2(=O)=O (configuration not stated)	103%
c1ccc(Oc2nc3ncnc-3c(NC3CCCCC3)[nH]2)cc1	-6.25%
CCOC(=O)c1cc(C#N)c(N2CCC(C(=O)NS(=O)(=O)Cc3ccccc3)CC2)nc1C	21.9%
Clc1ccccc1CNC[C@H]1CC[C@H](CNCc2ccccc2Cl)CC1	9.4%
Cc1ccsc1C(=CCCN1CCC[C@@H](C(=O)O)C1)c1sccc1C	20.9%
O=C(Nc1ccccc1)C12CC1/C(=N\O)c1ccccc1O2 (configuration not stated)	16.1%
C=C[C@]1(C)CC[C@@H](C(=C)C)C[C@H]1C(=C)C	7.53%
CC1(C)C(/C=C/C=C/C=C/C=C2\N(CCCCS(=O)(=O)O)c3ccc4ccccc4c3C2(C)C)=[N+](CCCCS(=O)(=O)[O-])c2ccc3ccccc3c21	21.1%
OCc1c[nH]c2ccccc12	2.93%
Cc1ccc2c(c1)C(=O)C1(O)CCN(c3ccccc3)C1=N2 (racemic)	1.13%
NC(C(=O)O)c1ccc(C(=O)O)c(O)c1 (racemic)	-7.25%
